Data on 19 compounds can be found in PubChem BioAssay (NCATS).

The structures appear in SMILES notation. Inconclusive results are not listed. Activity calls are given as the source filed them. Unless noted, calls follow the shape of the dose curve; as a rule, active = well fitted curve in the direction sought with a large enough effect; inconclusive = small, poorly fitted or top-dose-only effect, or another doubt; inactive = no such curve, though single readings can be large; an effect the other way counts as inactive or inconclusive.

Test [1] concerns the target Cytochrome P450 1A2 (Homo sapiens) (UniProt P05177). The test is described as follows: p450-cyp1a2 (AID 410; calls by dose curve; also: potency is read from the fitted curve at half-maximal effect). The essentials:
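Human CYP1A2 (20nM) demethylated Luciferin-ME at its Km (100uM) in 100mM KPO4. After 10 min compound preincubation, NADPH regeneration ran the reaction 60 min at room temperature. Luciferin was read by luminescence, normalized to 57 uM furafylline.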

The target of test [2] is Mitogen-activated protein kinase 10 (Mus musculus) (UniProt Q61831). The test can be described thus: JNK3 AlphaScreen Assay (AID 530; active = well fitted curve in either direction with a large enough effect, not every such curve was filed as active;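 also: kinase came from lysate of stimulated human HepG2 cells; signal reports phosphorylation of biotinylated GST-cJun 1-79 at Ser73 with 10 µM ATP; series mostly up to about 57 µM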). Put shortly: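 JNK3 came from HepG2 lysates pre-activated with IL-1beta and TNF-alpha and phosphorylated biotinylated GST-cJun (1-79) at 10 uM ATP, pH 7.6, room temperature. Compounds were titrated. AlphaScreen signal used anti-phospho-cJun (Ser73) antibody.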
On the technique in general: Bead proximity is the source of the signal in Alpha formats.

The target in test [3] is 3',5'-cyclic-AMP phosphodiesterase 4B (Homo sapiens) (UniProt Q07343). The test is described as follows: qHTS Assay for Inhibitors of PDE-IV (AID 607; active = well fitted activation curve with a large enough effect in the main read-out, with a control signal flat, not every such curve was filed as active). The essentials: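 Live HEK293 cells with a modified cyclic nucleotide-gated (CNG) channel report intracellular cAMP via membrane-potential dye fluorescence (ex 535/em 590 nm). Endogenous PDE-IV was targeted. Compounds were tested at up to 22.9 uM final; RO 20-1724 100 uM served as control.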
Sequence of 3',5'-cyclic-AMP phosphodiesterase 4B (Homo sapiens) (Q07343 whole entry, looked up): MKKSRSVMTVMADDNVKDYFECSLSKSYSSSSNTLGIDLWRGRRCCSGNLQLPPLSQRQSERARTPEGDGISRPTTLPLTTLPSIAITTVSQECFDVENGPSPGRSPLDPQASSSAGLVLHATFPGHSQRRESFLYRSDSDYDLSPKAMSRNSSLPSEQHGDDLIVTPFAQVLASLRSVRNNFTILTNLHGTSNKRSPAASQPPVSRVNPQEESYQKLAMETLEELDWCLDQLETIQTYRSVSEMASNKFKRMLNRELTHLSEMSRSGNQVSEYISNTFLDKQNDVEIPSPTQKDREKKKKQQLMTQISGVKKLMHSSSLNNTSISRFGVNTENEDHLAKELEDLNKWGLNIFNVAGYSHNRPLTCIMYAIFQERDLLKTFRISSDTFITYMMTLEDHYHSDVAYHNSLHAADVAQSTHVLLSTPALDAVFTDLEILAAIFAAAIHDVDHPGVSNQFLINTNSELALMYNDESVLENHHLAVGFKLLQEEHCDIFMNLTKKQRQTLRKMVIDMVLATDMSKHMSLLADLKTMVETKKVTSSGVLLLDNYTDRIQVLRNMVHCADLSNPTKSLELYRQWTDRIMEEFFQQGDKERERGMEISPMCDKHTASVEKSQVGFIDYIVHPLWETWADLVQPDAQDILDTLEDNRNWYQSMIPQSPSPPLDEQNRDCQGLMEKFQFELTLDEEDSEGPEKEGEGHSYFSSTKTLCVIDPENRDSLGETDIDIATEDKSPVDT

The target of test [4] is Cytochrome P450 3A4 (Homo sapiens) (UniProt P08684). The test is described as follows: qHTS Assay for Activators of Cytochrome P450 3A4 (AID 885). Also: nearly all actives have a fitted effect of over 65% in size. The essentials: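 Quantitative HTS format: compounds preincubated with 20nM human CYP3A4 and Luciferin-PPXE substrate at KM, reaction started by NADPH regeneration, stopped after 60 min, luciferase luminescence read 20 min later.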
Sequence of Cytochrome P450 3A4 (Homo sapiens) (P08684 whole entry, looked up): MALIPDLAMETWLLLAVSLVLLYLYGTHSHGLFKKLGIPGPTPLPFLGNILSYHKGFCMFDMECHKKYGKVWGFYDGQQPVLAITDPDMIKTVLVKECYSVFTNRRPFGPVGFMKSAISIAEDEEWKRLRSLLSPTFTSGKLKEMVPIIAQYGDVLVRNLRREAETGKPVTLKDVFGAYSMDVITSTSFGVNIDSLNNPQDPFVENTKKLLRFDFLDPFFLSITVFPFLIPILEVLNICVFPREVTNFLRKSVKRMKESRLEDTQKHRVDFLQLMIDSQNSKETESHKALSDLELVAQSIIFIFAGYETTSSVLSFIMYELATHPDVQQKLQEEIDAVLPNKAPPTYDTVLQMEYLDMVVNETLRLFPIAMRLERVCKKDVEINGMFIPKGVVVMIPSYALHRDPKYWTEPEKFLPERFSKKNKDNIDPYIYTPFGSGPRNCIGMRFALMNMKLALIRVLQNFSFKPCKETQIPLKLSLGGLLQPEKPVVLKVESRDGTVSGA
For orientation: In qHTS, concentration-response curves come from the screen itself.

The target of test [5] is Cytochrome P450 2C19 (Homo sapiens) (UniProt P33261). The test can be described thus: qHTS Assay for Inhibitors and Substrates of Cytochrome P450 2C19 (AID 899). Also: nearly all actives have a fitted effect of over 60% in size. Also: potency is read from the fitted curve at half-maximal effect. Put shortly:
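In 50mM KPO4, the reaction held 5nM enzyme and KM-level (10uM) Luciferin-H EGE; it ran 60 min at 37C after NADPH regeneration and a 10 min compound preincubation. Luminescence values were scaled to 57uM ketoconazole as complete inhibition.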

Test [6] addresses Cytochrome P450 2C9 (Homo sapiens) (UniProt P11712). The test can be described thus: qHTS Assay for Inhibitors and Substrates of Cytochrome P450 2C9 (AID 883). Also: potency is read from the fitted curve at half-maximal effect; nearly all actives have a fitted effect of over 60% in size. Put shortly: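 CYP2C9 deoxyluciferin hydroxylation, 37C, 60 min with NADPH regeneration; 10nM enzyme, 100uM Luciferin-H (KM). Glo detection reagent stopped reaction; luminescence normalized to sulphaphenazole (57uM) full inhibition.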

Test [7] concerns the target Cytochrome P450 3A4 (Homo sapiens) (UniProt P08684). The test can be described thus: qHTS Assay for Inhibitors and Substrates of Cytochrome P450 3A4 (AID 884). Also: potency is read from the fitted curve at half-maximal effect; nearly all actives have a fitted effect of over 50% in size. Put shortly: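 20 nM human CYP3A4 with 25 uM Luciferin-PPXE (at KM) in 200 mM KPO4, preincubated 10 min with compound; NADPH regeneration started a 60 min RT reaction. Luciferin detected by luminescence, normalized to 57 uM ketoconazole as full inhibition.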

For test [8], the target named is Cytochrome P450 2D6 (Homo sapiens) (UniProt P10635). The test can be described thus: qHTS Assay for Inhibitors and Substrates of Cytochrome P450 2D6 (AID 891). Also: nearly all actives have a fitted effect of over 60% in size. Also: potency is read from the fitted curve at half-maximal effect. The essentials: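 Human CYP2D6 (5 nM) with 30 uM Luciferin-ME EGE (at Km) in 100 mM KPO4, compound preincubated 10 min, then NADPH regeneration system for 60 min at room temperature. Luciferin read by luminescence; normalized to 1.43 uM quinidine.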
Sequence of Cytochrome P450 2D6 (Homo sapiens) (P10635 whole entry, looked up): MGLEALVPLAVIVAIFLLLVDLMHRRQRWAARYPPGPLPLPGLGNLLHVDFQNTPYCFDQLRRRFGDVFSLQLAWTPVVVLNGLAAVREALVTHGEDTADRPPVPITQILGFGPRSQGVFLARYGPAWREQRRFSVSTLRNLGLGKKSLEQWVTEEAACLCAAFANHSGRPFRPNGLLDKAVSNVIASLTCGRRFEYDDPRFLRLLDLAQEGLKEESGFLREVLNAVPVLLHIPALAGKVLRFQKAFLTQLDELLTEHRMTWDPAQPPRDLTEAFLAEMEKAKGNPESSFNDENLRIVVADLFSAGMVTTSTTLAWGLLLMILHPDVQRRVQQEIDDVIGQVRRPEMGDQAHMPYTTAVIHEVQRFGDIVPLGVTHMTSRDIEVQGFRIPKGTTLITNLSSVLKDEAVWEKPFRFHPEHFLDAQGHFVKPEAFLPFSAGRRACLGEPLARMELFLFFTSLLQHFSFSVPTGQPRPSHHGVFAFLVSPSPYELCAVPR

Sequence of Cytochrome P450 1A2 (Homo sapiens) (P05177 whole entry, looked up): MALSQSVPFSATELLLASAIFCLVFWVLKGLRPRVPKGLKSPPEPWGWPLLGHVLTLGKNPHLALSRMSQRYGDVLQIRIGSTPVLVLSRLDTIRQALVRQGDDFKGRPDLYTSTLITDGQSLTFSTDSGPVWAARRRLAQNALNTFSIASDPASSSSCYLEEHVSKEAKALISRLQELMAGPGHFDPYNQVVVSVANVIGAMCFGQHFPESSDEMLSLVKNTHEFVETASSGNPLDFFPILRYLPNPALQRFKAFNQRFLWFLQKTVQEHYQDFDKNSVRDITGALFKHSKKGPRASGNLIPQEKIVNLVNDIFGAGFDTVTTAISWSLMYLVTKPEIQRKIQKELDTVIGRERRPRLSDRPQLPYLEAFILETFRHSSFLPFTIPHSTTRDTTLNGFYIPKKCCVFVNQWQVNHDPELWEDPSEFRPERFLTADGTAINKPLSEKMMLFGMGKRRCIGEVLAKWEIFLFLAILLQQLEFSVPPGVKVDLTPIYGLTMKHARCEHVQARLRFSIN
Sequence of Cytochrome P450 2C19 (Homo sapiens) (P33261 whole entry, looked up): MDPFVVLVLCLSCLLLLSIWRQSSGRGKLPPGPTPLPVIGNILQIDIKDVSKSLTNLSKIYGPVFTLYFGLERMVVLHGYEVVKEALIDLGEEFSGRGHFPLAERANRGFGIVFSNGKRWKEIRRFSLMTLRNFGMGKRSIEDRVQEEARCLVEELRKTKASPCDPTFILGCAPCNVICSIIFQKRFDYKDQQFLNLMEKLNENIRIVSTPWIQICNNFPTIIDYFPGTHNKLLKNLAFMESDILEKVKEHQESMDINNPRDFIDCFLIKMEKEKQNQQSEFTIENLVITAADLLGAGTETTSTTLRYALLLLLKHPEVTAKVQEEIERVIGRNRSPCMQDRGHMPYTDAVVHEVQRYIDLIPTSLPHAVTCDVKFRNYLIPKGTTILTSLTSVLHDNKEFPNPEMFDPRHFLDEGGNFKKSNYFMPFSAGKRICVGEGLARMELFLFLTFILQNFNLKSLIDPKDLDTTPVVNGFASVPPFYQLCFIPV
Sequence of Cytochrome P450 2C9 (Homo sapiens) (P11712 whole entry, looked up): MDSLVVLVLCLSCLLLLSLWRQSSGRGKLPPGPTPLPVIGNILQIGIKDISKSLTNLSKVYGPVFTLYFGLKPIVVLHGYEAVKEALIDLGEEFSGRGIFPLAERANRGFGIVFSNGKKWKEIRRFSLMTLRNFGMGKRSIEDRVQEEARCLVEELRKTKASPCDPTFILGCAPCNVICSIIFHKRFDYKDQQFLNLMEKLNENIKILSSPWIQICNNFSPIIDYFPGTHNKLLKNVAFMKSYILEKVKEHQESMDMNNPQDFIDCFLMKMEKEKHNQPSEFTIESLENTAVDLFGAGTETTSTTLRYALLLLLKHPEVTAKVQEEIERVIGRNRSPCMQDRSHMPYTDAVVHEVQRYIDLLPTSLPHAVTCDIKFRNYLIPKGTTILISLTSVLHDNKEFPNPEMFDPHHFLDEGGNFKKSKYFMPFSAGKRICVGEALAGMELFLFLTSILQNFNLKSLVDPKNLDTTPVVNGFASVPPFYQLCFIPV

Turning to `COC(=O)[C@H]1C[C@@H]1[C@H](NC(=O)OCc1ccccc1)c1ccccc1`, the figures for the Potency in test [1] and in test [5] were 126 nM (active) and 3160 nM (active), respectively. The Potency result in test [2], in test [3] and in test [4] was “inactive” in each case.

For `COc1ccc2nc3c(cc2c1)Cc1ccccc1-3`, the Potency in test [1] was 251 nM (active); in test [6], 6310 nM (active); in test [7], 6310 nM (active); in test [8], 6310 nM (active); in test [5] it was 2510 nM (active). Besides, the Potency entry in test [2] and in test [4] was “inactive” throughout.

Regarding `CC(C)C[C@@H](CC(=O)N[C@@H](CCC(=O)O)CC(=O)O)NC(=O)[C@@H]1CCCC[C@H]1NC(=O)C[C@H](CCCN)NC(=O)C[C@H](CO)NC(=O)[C@@H]1CNCC[C@H]1N`, the Potency entry in test [1], in test [2], in test [3], in test [8] and in test [5] was “inactive” in each case.

Turning to `COC(=O)[C@@]1(Cc2ccccc2)[C@H]2c3cc(C(=O)N4CCCC4)n(Cc4ccc(O)c(OC)c4)c3C[C@H]2CN1C(=O)c1ccccc1`, the Potency in test [1] was 25100 nM (active); in test [6], 2510 nM (active); in test [7], 2000 nM (active). The Potency result in test [2] and in test [4] was “inactive” each time.

Consider `COC(=O)[C@@H]1C[C@H]1[C@@H](NC(=O)c1ccccc1)c1ccccc1`, for which the Potency was 5010 nM (active) in test [1] and 1260 nM (active) in test [5]. Besides, the Potency result in test [2] and in test [3] was “inactive” each time.

Consider `CCC/C=C(\CCC)C(NC(=O)c1ccc(C(=O)OC)cc1)c1ccc(C(=O)OC)cc1` (configuration not stated), for which the Potency entry in test [1], in test [2] and in test [4] was “inactive” in each case. Also, in test [6], the Potency is 2000 nM (active).

For `CCC/C=C(\CCC)C(NS(=O)(=O)c1cccc2cccnc12)c1ccc(-c2ccccc2)cc1` (configuration not stated), the Potency in test [1] is 794 nM (active); in test [6], 2000 nM (active); in test [7], 3160 nM (active). Besides, the Potency entry in test [2] and in test [4] was “inactive” in each case.

On to `CCCc1cc2c(n1Cc1cc(F)cc(F)c1)C(C)C1CN(C(=O)c3ccccc3)C(C)(C(=O)OC)C21` (configuration not stated), for which the Potency result in test [1], in test [2] and in test [4] was “inactive” in each case. The figures for the Potency in test [6] and in test [7] were 6310 nM (active) and 3160 nM (active), respectively.

With `CCCCC#Cc1ccccc1CC(=O)Nc1ccccc1`, the Potency in test [1] is 2510 nM (active); in test [6], 2510 nM (active); in test [5], 794 nM (active). For the same compound, the Potency result in test [2] and in test [4] was “inactive” in each case.

Regarding `CCC/C=C(\CCC)C(NC(=O)c1cccs1)c1ccc(C(=O)OC)cc1` (configuration not stated), the Potency in test [1] was 5010 nM (active); in test [6], 2000 nM (active); in test [7], 1260 nM (active); in test [5], 794 nM (active). Besides, the Potency result in test [2] and in test [4] was “inactive” in each case.

As for `CCCC[C@@H]1C[C@H]1C(NC(=O)c1ccco1)c1ccc(-c2ccccc2)cc1` (some centres not stated), the Potency in test [1] was 5010 nM (active); in test [6], 3160 nM (active). Also, the Potency entry in test [2] and in test [4] was “inactive” each time.

For `CC(=O)N[C@@H](c1ccccc1)[C@]1(C)C[C@H]1[C@@H](C)C(=O)Nc1ccc2ccccc2c1`, the Potency was 12600 nM (active) in test [1], 6310 nM (active) in test [6], 7940 nM (active) in test [7] and 398 nM (active) in test [5]. Besides, the Potency entry in test [2] and in test [4] was “inactive” each time.

Take `c1ccc2c(c1)Cc1cc3cc4c(cc3nc1-2)OCO4`: the Potency was 501 nM (active) in test [1]; 3980 nM (active) in test [6]; 1000 nM (active) in test [7]; 1260 nM (active) in test [8]; 1260 nM (active) in test [5]. The Potency result in test [2] and in test [4] was “inactive” throughout.

For the compound `COC(=O)[C@@]1(Cc2ccc(F)cc2)[C@H]2c3cc(C(=O)N4CCCC4)n(CCN4CNCC4=O)c3C[C@H]2CN1C(=O)c1ccccc1`, the Potency is 15800 nM (active) in test [1], 7940 nM (active) in test [6] and 2000 nM (active) in test [7]. The Potency result in test [2] and in test [4] was “inactive” in each case.

For `COC(=O)[C@@]1(Cc2ccc(F)cc2)[C@H]2c3cc(C(=O)N4CCCC4)n(CCc4ccc(O)c(O)c4)c3C[C@H]2CN1C(=O)c1ccccc1`, the figures for the Potency in test [1], in test [6] and in test [7] were 20000 nM (active), 3160 nM (active) and 2510 nM (active), respectively. Besides, the Potency entry in test [2] and in test [4] was “inactive” throughout.

As for `CC[C@@H]1OC(=O)[C@@H](C)[C@H](O[C@@H]2C[C@@](C)(OC)[C@@H](O)[C@H](C)O2)[C@H](C)[C@H](O[C@@H]2O[C@@H](C)C[C@@H](N(C)C)[C@H]2O)[C@@](C)(O)C[C@H](C)C(=O)[C@@H](C)[C@H](O)[C@@]1(C)O`, the Potency entry in test [1], in test [2], in test [3], in test [8] and in test [5] was “inactive” each time.

Regarding `CCCC/C=C/C(NC(=O)c1cccs1)c1ccccc1` (configuration not stated), the values for the Potency in test [1], in test [6] and in test [5] were 1580 nM (active), 316 nM (active) and 1580 nM (active), respectively. For the same compound, the Potency result in test [2] and in test [4] was “inactive” each time.

As to `COC(=O)[C@H](C)[C@@H]1C[C@@]1(C)[C@@H](NC(=O)OCc1ccccc1)c1ccccc1`, the figures for the Potency in test [1], in test [6] and in test [5] were 15800 nM (active), 5010 nM (active) and 316 nM (active), respectively. For the same compound, the Potency result in test [2] and in test [4] was “inactive” in each case.

Take `COc1cc2nc3c(c([Si](C)(C)C(C)(C)C)c2cc1OC)Cn1c-3cccc1=O`: the results for the Potency in test [1] and in test [7] were 5010 nM (active) and 3980 nM (active), respectively. The Potency result in test [2] and in test [4] was “inactive” throughout.
